AmpC inh detg: qHTS Inhibitors of AmpC Beta-Lactamase (assay with detergent). AmpC hydrolysis of nitrocefin, absorbance 480 nm, 0.01% Triton. Potency, µM (titrated, usually from 114 µM), most hits filed as inhibitors. 370,000 compounds, 0.041% hits; also: nearly all actives have a fitted effect of over 25% in size
Target sequence (P00811 whole entry, looked up): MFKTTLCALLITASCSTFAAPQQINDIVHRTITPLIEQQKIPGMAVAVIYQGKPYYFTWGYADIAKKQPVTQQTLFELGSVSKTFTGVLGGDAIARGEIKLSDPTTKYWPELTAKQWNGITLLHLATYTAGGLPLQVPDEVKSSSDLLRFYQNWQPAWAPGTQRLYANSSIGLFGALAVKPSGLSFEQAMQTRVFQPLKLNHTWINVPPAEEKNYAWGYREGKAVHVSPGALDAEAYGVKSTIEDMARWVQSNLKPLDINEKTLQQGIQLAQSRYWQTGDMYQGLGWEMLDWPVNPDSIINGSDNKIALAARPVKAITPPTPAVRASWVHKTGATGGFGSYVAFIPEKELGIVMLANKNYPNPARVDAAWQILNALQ
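AmpC (5.3 nM in the dispensed reagent) in 20 mM phosphate pH 7.0 with 0.01% (detergent screen) or 0.0001% Triton X-100 was preincubated with compounds for 15 min at room temperature. Nitrocefin was then added from an 800 uM solution, and hydrolysis was followed at 480 nm.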
Tb PYK inh: qHTS of Trypanosoma Brucei Inhibitors | pyruvate kinase (Trypanosoma brucei), Q57TT1 | TbPYK enzyme, Kinase-Glo Plus ATP luminescence, 45 min | Potency, µM (highest dose often 76.8 µM), most hits filed as inhibitors | 410,000 compounds, 0.12% hits; also: nearly all actives have a fitted effect of over 50% in size
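Glycolytic pyruvate kinase of T. brucei was incubated with substrate, test compound and 130 uM ADP for 45 minutes at room temperature. Luminescent Kinase-Glo Plus signal was measured after 10 minutes.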
RE007 growth inh: qHTS Assay for Inhibitors of the HIV-1 protein Vpr | S. pombe RE007 Vpr strain, BacTiter-Glo ATP luminescence, 24 h | Potency, µM (titrated, usually from 92.2 µM), hits mostly inhibitors | 360,000 compounds, 0.21% hits; active = well fitted falling curve with a large enough effect; inconclusive = small, poorly fitted or top-dose-only effect; inactive = no such curve, though single readings can be large or run the other way; also: nearly all actives have a fitted effect of over 50% in size
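Fission yeast RE007 carrying one integrated HIV-1 vpr copy, seeded at OD 0.01 in PMG+AL medium with 23 nL pinned compound. Grown 24 h at 30 degrees; viability read by BacTiter-Glo luminescence after 5 min.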
AmpC no deterg: qHTS Inhibitors of AmpC Beta-Lactamase (assay without detergent); P00811; AmpC nitrocefin hydrolysis, absorbance 480 nm, 0.0001% Triton; Potency, µM (titrated, usually from 57.1 µM), hits mostly inhibitors; 330,000 compounds, 0.52% hits; AID 485341, 2010; also: nearly all actives have a fitted effect of over 20% in size
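AmpC (5.3 nM in the dispensed reagent) in 20 mM phosphate pH 7.0 with 0.01% (detergent screen) or 0.0001% Triton X-100 was preincubated with compounds for 15 min at room temperature. Nitrocefin was then added from an 800 uM solution, and hydrolysis was followed at 480 nm.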
Sm TGR block: qHTS Assay for the Inhibitors of Schistosoma Mansoni Peroxiredoxins. Schistosoma mansoni thioredoxin glutathione reductase (TGR), Q962Y6. purified TGR, DTNB reduction, TNB absorbance 405 nm. Potency, µM (series often up to 114 µM), actives largely listed as inhibitors. 360,000 compounds, 3% hits. AID 485364, 2010; also: nearly all actives have a fitted effect of over 60% in size
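First, TGR (20 nM dispensed) and NADPH were mixed with compound. Second, a 15 min room-temperature incubation followed. Third, further NADPH and then DTNB were added to start the reaction. Finally, TNB absorbance was monitored kinetically.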
SARS PLP yeast: qHTS of Yeast-based Assay for SARS-CoV PLP | S. cerevisiae expressing SARS-CoV PLpro, growth rescue | Potency, µM (highest dose often 32.9 µM), most hits filed as activators | 330,000 compounds, 0.19% hits | AID 485353, 2010; calls by dose curve; also: nearly all actives have a fitted effect of over 55% in size
Numbers stand for hits; – = inactive; ? = inconclusive; · = not tested or not shown; ! = not confirmed by another sample. In the library only some 3.3% were active in any assay of this set; here they are far more common. Unless noted, calls follow the shape of the dose curve; as a rule, active = well fitted curve in the direction sought with a large enough effect; inconclusive = small, poorly fitted or top-dose-only effect, or another doubt; inactive = no such curve, though single readings can be large; an effect the other way counts as inactive or inconclusive.

SMILES	AmpC inh detg	Tb PYK inh	RE007 growth inh	AmpC no deterg	Sm TGR block	SARS PLP yeast
COc1ccc(/C=C2\CCCC(C(=O)C(F)(F)F)=C2O)cc1OC	–	·	·	–	32µM	–
O=[N+]([O-])c1ccc(NC(=S)NCCc2ccccc2)cc1	–	–	–	–	–	–
O=C(NCCCN1CCN(c2ccc(F)cc2)CC1)Nc1ccccc1Cl	–	–	·	·	–	·
CCOc1ccc(-c2cc(C(=O)NCCCOC)c3c(-c4ccc(CC)cc4)[nH]nc3n2)cc1	–	–	·	·	–	·
CC(=O)Nc1c2c(nn1-c1ccccc1C)CS(=O)C2 (stereo not drawn)	–	–	–	–	50µM	–
COc1ccc(N(Cc2cccs2)C(=O)c2ccccc2C)cc1	–	–	·	·	–	·
Cc1ccccc1C(=O)OC1OC(=O)C(Cl)=C1Nc1ccc(C(=O)O)cc1 (stereo not drawn)	1.3µM	–	–	1.1µM	–	–
Cc1ccc(C2C=C(c3ccccc3)Nc3nc(NS(=O)(=O)c4ccccc4)nn32)cc1 (stereo not drawn)	–	–	·	·	35µM	·
Cc1ccc(C(=O)Nc2nc(-c3ccccn3)cs2)o1	–	–	–	–	–	–
Cc1ccc(/C=C/C(=O)O)cc1S(=O)(=O)NCc1cccnc1	–	–	–	–	22µM	–
COc1cccc(-n2c(-c3ccco3)nc3c(cnn3-c3ccccc3C)c2=O)c1	–	–	·	·	–	·
COc1ccc(/C=C/C(=O)Nc2nc3n(n2)C(c2ccccc2)C=C(c2ccccc2)N3)cc1 (stereo not drawn)	–	–	·	·	–	·
COc1cccc(-n2c(CCn3nc(C)c([N+](=O)[O-])c3C)n[nH]c2=S)c1	–	?	–	–	–	–
O=C1NC(=O)N(c2cccc(Cl)c2)C(=O)/C1=C\c1ccc(Sc2nc3ccccc3[nH]2)o1	–	?	–	22µM	7.1µM	–
CN(C)S(=O)(=O)c1cccc(C(=O)C2=C3SC=C(c4ccccc4)N3CC2)c1	?	–	–	–	4.5µM	–
CC(C(=O)NC1C(=O)N2C(C(=O)O)=C(CSc3nnnn3C)CSC12)n1cc(Br)cn1 (stereo not drawn)	–	–	–	–	0.56µM	–
CC1=C(C(N)=O)C(c2ccc(Br)cc2)n2nc(CCCO)nc2N1 (stereo not drawn)	–	–	–	–	–	–
Cc1ccc(C2C=C(c3ccc(Cl)cc3)Nc3nc(NC(=O)c4ccco4)nn32)cc1 (stereo not drawn)	–	–	·	·	13µM	·
CCN(C(=O)c1cc2c(=O)oc3ccc(C)cc3c2s1)c1ccccc1C	–	–	·	·	–	·
COc1ccc(Cl)cc1NC(=O)CSC1=Nc2ccccc2C2=NC(CCC(=O)NCc3ccco3)C(=O)N12 (stereo not drawn)	–	–	·	·	–	·
CC(=O)C1=C(C)NC(SCC(=O)c2ccc(F)cc2)=C(C#N)C1CC(C)C (stereo not drawn)	?	14.1µM	–	–	?	–
Cn1c(O)c(N=Nc2ccccc2)c2ccccc21	–	–	–	–	45µM	–
O=C(CNC(=O)c1ccc(F)cc1)OCc1cc(=O)n2nc(C3CC3)sc2n1	–	–	·	·	–	·
Cc1cc(Cl)ccc1NC(=O)CCS(=O)(=O)c1ccc2c(c1)CC(C)N2C(=O)C1CC1 (stereo not drawn)	–	–	·	·	–	·
O=C(O)c1ccc2c(c1)C(=O)N([C@H](Cc1ccc(O)c(O)c1)C(=O)O)C2=O	?	·	·	–	12.6µM	–
SMILES	AmpC inh detg	Tb PYK inh	RE007 growth inh	AmpC no deterg	Sm TGR block	SARS PLP yeast
N#Cc1c(-c2ccco2)c2c([nH]c1=S)CCCC2	–	17.8µM	–	–	2.82µM	–
CCOC(=O)c1[nH]c(C)c(/C(O)=C2\C(=O)C(=O)N(CCN(C)C)C2c2ccc(C)o2)c1C (stereo not drawn)	?	–	–	–	28µM	–
Cn1c2c(c(=O)[nH]c1=O)C(c1ccc(O)cc1)C1=C(N2)c2ccccc2C1=O (stereo not drawn)	–	–	–	17.8µM	–	–
COc1cccc(CNC(=O)CN(c2ccc(C(C)C)cc2)S(=O)(=O)c2c(C)n[nH]c2C)c1	–	–	·	·	–	·
CCCCCCCNC(=O)C1(CC2CC(c3cccc(Br)c3)=NO2)CCNCC1 (stereo not drawn)	?	–	–	–	25µM	–
NC1=NC(=O)/C(=C/c2cccc(-c3ccc(S(N)(=O)=O)cc3)c2)S1	–	–	–	–	10µM	–
CC(=O)c1c(C)[nH]c(C(=O)CN2CCN(S(=O)(=O)c3ccccc3)CC2)c1C	–	–	–	–	45µM	–
CCCn1c(CCC(=O)O)ccc1-c1cccs1	?	–	–	–	3.5µM	–
CC(=O)c1ccc(NC(=O)CC2Nc3cccc4cccc(c34)NC2=O)cc1 (stereo not drawn)	?	–	–	16µM	18µM	–
COc1ccc(C2C=C(c3ccccc3)Nc3nc(NC(C)=O)nn32)cc1 (stereo not drawn)	–	–	·	–	20µM!	–
O=C(Nc1nccs1)c1nc[nH]c1C(=O)N1CCN(c2ccccc2)CC1	·	–	–	–	·	–
O=C(Nc1nccs1)c1ccc(-c2ccc(F)c(Cl)c2)o1	–	–	–	25.1µM	?	–
O=C(/C=C/c1ccc(Cl)cc1)N1CCC(c2nc3ccccc3o2)CC1	–	–	·	·	–	·
Cn1nc(-c2ccccc2)nc1-c1ccccc1	–	–	–	–	–	–
Cc1[nH]c2ccccc2c1C(=O)CN1CCC2(CC1)OCCO2	–	–	–	–	45µM	–
Cc1ccc(SCC(=O)c2ccc(CC(=O)O)s2)cc1	–	–	–	20µM	–	–
CCCc1cc(NC(=O)CCl)n(-c2ccccc2)n1	–	–	–	–	10µM	–
O=C(CN1CCOCC1)N1CCN(S(=O)(=O)c2ccccc2)C1c1ccccc1 (stereo not drawn)	–	–	–	–	–	–
CCOC(=O)c1c(C)c(C(=O)NCc2ccc(Cl)cc2)c(C)n1C	–	–	·	·	–	·
COc1ccc(-c2sc3cc(OC)c(OC)cc3c2C#CC2(O)CCCCC2)cc1	–	–	–	–	8.91µM	–
Cc1cc(NC(=O)CC2CCCC2)n(-c2nc3ccccc3[nH]2)n1	–	–	–	–	22µM	–
CCOc1ccccc1NC(=O)c1cc(S(=O)(=O)NCc2ccco2)ccc1F	–	–	–	–	32µM	–
CCOC(=O)c1cc(OC(=O)c2cccs2)n(-c2ccccc2)n1	?	–	–	–	39.8µM	–
CCOc1ccc(Cn2c(CNS(=O)(=O)c3ccc([N+](=O)[O-])cc3)nc3cccnc32)cc1	–	–	·	·	–	·
CCCCc1nn2c(=O)cc(COC(=O)c3ccc(NC(=O)c4ccccc4Cl)cc3)nc2s1	–	–	·	·	–	·

Screening data (PubChem)
